PLK1 PBD block – PLK1 (human) polo-box domain binding inhibition; Potency, µM, without a hit: max response, negative = inhibition, usual class: inhibitors; Plk1 PBD binding of FITC phosphopeptide, fluorescence polarization; P53350; actives 2.8% (n = 360,000); further: series mostly up to about 57 µM; on the % scale 0 is the no-effect control and ±100 the full control effect; nearly all actives have a fitted effect of over 65% in size
GCN5L2 inh – inhibitors of human GCN5L2 histone acetyltransferase. Q92830. GCN5L2 HAT assay, ThioGlo1 CoA-SH fluorescence. Potency, µM (series often up to 58.9 µM), for the others: at the highest dose activity change, negative = inhibition, hits mostly inhibitors. actives 0.21% (n = 390,000); further: on the % scale 0 is the no-effect control and ±100 the full control effect
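Titration-based screen in which CoA formation is detected via maleimide probe ThioGlo1 (50uM) turning fluorescent on thiol reaction; substrates H3(1-25) 75uM and acetyl-CoA 70uM, GCN5L2 20nM, 20 min incubation at room temperature.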
USP1 inh – USP1/UAF1 (human) deubiquitinase inhibition. recombinant USP1/UAF1, Ub-Rhodamine cleavage fluorescence. Potency, µM (highest dose often 57.1 µM), inactives show at the highest dose activity change, negative = inhibition, hits mostly inhibitors. O94782. actives 0.23% (n = 390,000); further: on the % scale 0 is the no-effect control and ±100 the full control effect; nearly all actives have a fitted effect of over 60% in size
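High-throughput fluorogenic screen: 1nM USP1/UAF1 complex, Ub-Rho substrate 150nM final, 50mM HEPES pH 7.8 with 0.5mM EDTA, 0.1 mg/ml BSA, 1mM TCEP and 0.01% Tween-20.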
TSG101-PTAP inh – blocks PTAP/TSG101 interaction to inhibit HIV-1 budding. Potency, µM (top dose mostly 115 µM), for inactives: at the top dose activity change, negative = inhibition, usual class: inhibitors. Q99816. Fluorescence polarization, FITC-PTAP peptide / Tsg101 binding. AID 493005. 340,000 tested, under 10 active; active means well fitted inhibition curve with a large enough effect in the main read-out, with a control signal flat, not every such curve was filed as active; inconclusive means small, poorly fitted or top-dose-only effect, or effect the other way, or a change in a side signal; inactive means no such curve, though single readings can be large or run the other way; further: % of control where 0% means no effect
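Fluorescence anisotropy tracks displacement of a FITC-tagged PTAP peptide (50 nM) from the Tsg101 binding domain (10 uM), following a 20 min room-temperature incubation at pH 7.5.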
VDR inh – inhibitors of human vitamin D receptor; P11473; VDR-SRC2-3 peptide fluorescence polarization, 2 h; Potency, µM, inactives show max response, negative = inhibition, most hits filed as inhibitors; actives 0.93% (n = 400,000); AID 504847; further: on the % scale 0 is the no-effect control and ±100 the full control effect
Target sequence (P11473 whole entry, looked up): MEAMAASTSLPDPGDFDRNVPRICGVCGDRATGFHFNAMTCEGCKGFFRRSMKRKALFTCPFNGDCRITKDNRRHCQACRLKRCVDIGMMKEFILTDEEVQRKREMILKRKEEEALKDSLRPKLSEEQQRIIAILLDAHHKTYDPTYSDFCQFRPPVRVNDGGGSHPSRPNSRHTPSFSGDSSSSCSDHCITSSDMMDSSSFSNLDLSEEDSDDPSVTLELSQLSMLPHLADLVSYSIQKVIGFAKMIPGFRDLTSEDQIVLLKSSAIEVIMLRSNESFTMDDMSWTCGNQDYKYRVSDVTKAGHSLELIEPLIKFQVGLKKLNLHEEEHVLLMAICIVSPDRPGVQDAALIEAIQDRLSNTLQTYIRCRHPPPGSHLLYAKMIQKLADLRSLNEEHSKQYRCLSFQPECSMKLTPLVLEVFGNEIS
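Reagent solutions, kept cold and dark, are dispensed first; compounds are then pinned in at 23 nl, plates briefly spun, and incubated 2 h at ambient temperature. Inhibition of VDR–SRC2-3 peptide binding is read by fluorescence polarization.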
* = called active by the depositor; i = inactive; ? = inconclusive; . = not tested or not shown. An excerpt weighted towards active compounds, which were near 3% of everything screened. Unless noted, the call rests on the fitted dose curve; in most records, active means well fitted curve in the direction sought with a large enough effect; inconclusive means small, poorly fitted or top-dose-only effect, or another doubt; inactive means no such curve, though single readings can be large; an effect the other way counts as inactive or inconclusive. Potency means the concentration at half of the fitted maximal effect.

SMILES	PLK1 PBD block	GCN5L2 inh	USP1 inh	TSG101-PTAP inh	VDR inh
CC(c1ccccc1)N1C(=O)c2ccc(C(=O)Nc3ccc(Br)cc3C(=O)O)cc2C1=O (stereo unspecified)	24µM*	-8%	?	1%	?
CC(=O)N1c2ccc(S(=O)(=O)NCCC(=O)NCCc3ccc(Cl)cc3)cc2CC1C (stereo unspecified)	-1%	-9%	-8%	-4%	-4%
Cc1cc(C)c2c(N)c(C(=O)Nc3ccccc3Br)sc2n1	-5%	-1%	-4%	-1%	63%
O=C(O)c1ccc(/C=C2\SC(=S)N(Nc3ccccc3)C2=O)cc1	21µM*	-13%	-7%	-4%	?
CCCn1c(=O)c2sccc2n2c(CCCC(=O)NC3CCC(C)CC3)nnc12 (stereo unspecified)	.	-4%	-2%	.	5%
COc1ccc(-n2ccnc2SCC(=O)Nc2cccc(OC)c2)cc1	.	3%	-17%	.	-1%
CN(CC(=O)Nc1ccccc1Br)C(=O)c1ccc2c(=O)n3c(nc2c1)CCC3	-4%	1%	-18%	-4%	-5%
c1ccc2c(c1)OCC(c1nnc3sc(-c4cnccn4)nn13)O2 (stereo unspecified)	28µM*	-15%	-21%	-4%	?
O=C(Nc1cccn(Cc2c(Cl)cccc2Cl)c1=O)C1CC1	27µM*	-12%	-15%	0%	-1%
CCOC(=O)c1ccc(NC(=O)CN(Cc2ccc(C)cc2)S(=O)(=O)c2ccc(C)cc2)cc1	.	2%	-23%	.	-9%
O=C(NCc1ccco1)c1cccc2c1C(=O)c1ccc(N3CCC(Cc4ccccc4)CC3)cc1S2(=O)=O	?	-12%	28µM*	?	-8%
CC1(C)CC(=O)C2=C(C1)NC(Nc1nc3ccccc3o1)=NC21CCCC1	27µM*	-4%	-14%	-3%	-27%
CC1(OC(=O)c2ccc(Cl)nc2)C(=O)C=C2C=C(c3ccsc3)OC=C2C1=O (stereo unspecified)	.	.	.	.	5%
CC(=O)N1c2ccc(S(=O)(=O)NC(CC(=O)O)c3ccc(Br)cc3)cc2CC1C (stereo unspecified)	27µM*	1%	-21%	0%	?
Oc1cccc(C(=S)N2CCC(Cc3ccccc3)CC2)c1	21µM*	-12%	-26%	-6%	?
COc1ccc(C=CC(=O)c2ccc(OCc3ccccc3)c(OC)c2)cc1OC	6%	.	0%	.	.
OCC1O[C@H]([S-])[C@H](O)[C@@H](O)[C@@H]1O.[Au+] (stereo partly specified)	.	117%	.	.	2.8µM*
COc1ccc(CNc2cc(-c3ccccc3C)ncn2)c(OC)c1	.	-22%	.	.	?
CCCCCCCCC(c1nc2cc(C)c(C)cc2[nH]1)n1c(=O)c(-c2ccccc2Br)nc2ccccc21 (stereo unspecified)	-1%	.	.	.	.
N/C(=N\O)c1ccc(NC(=O)c2ccc(Br)o2)cc1	15µM*	-5%	-10%	-8%	?
O=C(C[n+]1ccc(CCSc2ccc(F)cc2)cc1)c1ccccc1	1.9µM*	-17%	-18%	3%	?
Cc1ccc2c(c1)[nH]c1c(=O)n(CCC3=CCCCC3)cnc12	.	2.5µM*	.	.	.
Fc1ccccc1NC(=S)Nn1cnnc1	6.7µM*	-6%	-5%	-1%	?
CN(C)S(=O)(=O)n1cc(/C=C(\NC(=O)c2ccccc2F)C(=O)N2CCOCC2)c2ccccc21	19µM*	-5%	-1%	-12%	?
O=C1CCC2S/C(=C/Nc3ccc(C(F)(F)F)cc3)C(=O)N12 (stereo unspecified)	9.5µM*	-7%	1%	-2%	-22%
SMILES	PLK1 PBD block	GCN5L2 inh	USP1 inh	TSG101-PTAP inh	VDR inh
CCCCn1c(Cc2ccccc2)n[nH]c1=S	-15%	-15%	-19%	-4%	-13%
Cc1cccc(N2CCN(C(=O)CSCc3ccc(F)cc3)CC2)c1C	.	-2%	-9%	.	-3%
COc1ccccc1-c1cc2nc(C)c(CCC(=O)NCCc3cccc(C)c3)c(C)n2n1	.	-9%	-26%	.	-4%
Cc1ccc(NC(=O)Nc2c(C)n(C)n(-c3ccccc3)c2=O)cc1C	21µM*	-1%	-15%	1%	?
CN1CCN(c2ccc(CNC(=O)C3(C)Cc4c(-c5ccccc5)ccnc4O3)cc2)CC1 (stereo unspecified)	-5%	.	.	.	.
CSCC[C@H](NC(=O)[C@H](CO)NC(=O)[C@H](Cc1ccc(O)cc1)NC(=O)[C@@H](N)CO)C(=O)N[C@@H](CCC(=O)O)C(=O)N[C@@H](Cc1cnc[nH]1)C(=O)N[C@@H](Cc1ccccc1)C(=O)N[C@@H](CCCNC(=N)N)C(=O)N[C@@H](Cc1c[nH]c2ccccc12)C(=O)NCC(=O)N[C@@H](CCCCN)C(=O)N1CCC[C@H]1C(=O)N[C@H](C(=O)NCC(=O)N[C@@H](CCCCN)C(=O)N[C@@H](CCCCN)C(=O)N[C@@H](CCCNC(=N)N)C(=O)N[C@@H](CCCNC(=N)N)C(=O)N1CCC[C@H]1C(=O)N[C@H](C(=O)N[C@@H](CCCCN)C(=O)N[C@H](C(=O)N[C@@H](Cc1ccc(O)cc1)C(=O)N1CCC[C@H]1C(=O)O)C(C)C)C(C)C)C(C)C	.	-6%	.	.	-4%
O=C(c1ccc([N+](=O)[O-])cc1)N(Cc1ccco1)c1ccccn1	.	-10%	-22%	.	8%
O=c1cc(CSc2ccccc2)[nH]c2ccc(F)cc12	.	-12%	?	.	-1%
O=C(COC(=O)c1c2c(nc3ccccc13)/C(=C\c1ccco1)CC2)NC1CCCC1	9.5µM*	.	-10%	-6%	-18%
CC(C)(C)OC(=O)N1CCC(c2c(C(=O)NCc3ccco3)cnn2-c2ccc(F)cc2F)CC1	.	1%	15%	.	6%
CCC(c1nnnn1C1CCCC1)N(Cc1cccs1)Cc1cc2cc(C)ccc2[nH]c1=O (stereo unspecified)	-4%	-5%	-16%	0%	-12%
CC1(C)CC(=O)C(C(c2ccc3c(c2)OCO3)C2C(=O)CC(C)(C)CC2=O)C(=O)C1	17µM*	.	.	.	.
COc1ccc(N=N/C(=C\O)C(=O)c2ccco2)cc1	27µM*	-10%	-8%	-1%	-6%
COc1ccc(C)cc1-n1nnnc1SCC1CCCO1 (stereo unspecified)	24µM*	-11%	-21%	-1%	-23%
COc1ccc(NC(=O)c2ccco2)cc1NC(=O)COc1ccccc1[N+](=O)[O-]	-1%	-9%	-16%	-1%	-7%
CC(=O)c1ccc(S(=O)(=O)N2CCNCC2)cc1	15µM*	1%	-17%	-4%	?
CCOC(=O)C1CCN(C(=O)CCc2nnc3ccc(N4CCC(C)CC4)nn23)CC1	24µM*	-16%	-16%	-4%	?
CCCCCCn1c(SCC(=O)OC)nc2c1c(=O)[nH]c(=O)n2C	5.3µM*	-17%	-19%	-2%	22µM*
Nc1cc(-c2ccncc2)c[nH]c1=O	30µM*	5%	40µM*	-6%	20µM*
O=C(O)C1Nc2c(C(=O)N3CCOCC3)cccc2C2C=CCC12 (stereo unspecified)	12µM*	-4%	?	2%	?
Cc1sc2c(c1C)C(=O)NC(c1cccc(O)c1)N2 (stereo unspecified)	.	4%	.	.	.

Screens (PubChem)
